From PubChem BioAssay
Gal4-VP16 FLuc: Gal4-VP16 reporter inhibition counter-screen; Drosophila S2 Gal4-VP16 UAS-luciferase, luminescence, 20 h; 310,000 compounds, 3.5% hits; Potency, µM (series often up to 53.6 µM), for the others: top-dose activity, negative = inhibition, hits mostly inhibitors;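 also: Gal4-VP16 expression switched on by copper sulfate through the metallothionein promoter; potency is read from the fitted curve at half-maximal effect; nearly all actives have a fitted effect of over 50% in size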
RORg inh: inhibitors of mouse ROR gamma transcriptional activity | Drosophila S2 Gal4-RORgamma UAS-luciferase reporter, 20 h | Potency, µM (doses to about 53.6 µM), for inactives: top-dose activity change, negative = inhibition, hits mostly inhibitors | 310,000 compounds, 5.4% hits; also: potency is read from the fitted curve at half-maximal effect; nearly all actives have a fitted effect of over 60% in size
Target sequence (P51450 whole entry, looked up, the tested form may be a part): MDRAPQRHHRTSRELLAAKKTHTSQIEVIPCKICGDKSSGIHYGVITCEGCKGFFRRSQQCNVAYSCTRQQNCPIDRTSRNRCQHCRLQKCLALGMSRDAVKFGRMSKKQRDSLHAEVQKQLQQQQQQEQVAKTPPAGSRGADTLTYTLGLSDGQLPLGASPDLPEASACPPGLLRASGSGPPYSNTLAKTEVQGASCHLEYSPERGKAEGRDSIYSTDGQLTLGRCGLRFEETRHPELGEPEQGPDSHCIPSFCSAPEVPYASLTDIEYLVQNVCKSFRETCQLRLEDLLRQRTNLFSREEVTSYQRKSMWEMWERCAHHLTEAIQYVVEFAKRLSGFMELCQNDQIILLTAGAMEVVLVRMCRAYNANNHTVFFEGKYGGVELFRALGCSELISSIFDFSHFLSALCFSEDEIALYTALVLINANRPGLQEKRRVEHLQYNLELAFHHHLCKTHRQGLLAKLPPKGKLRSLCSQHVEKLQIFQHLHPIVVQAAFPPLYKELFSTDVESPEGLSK
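Schneider cells (Drosophila), stable Gal4 DBD–ROR gamma + UAS-luc; 1 hr cmpd preincubation; Cu2+ induction 700 uM final; 20 hr ambient; luminescence.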
DT40 TDP1 no CPT: qHTS for Inhibitors of human tyrosyl-DNA phosphodiesterase 1 (TDP1): qHTS in cells in absence of CPT; DT40 Tdp1-/- hTDP1 cells, no CPT, ATP luminescence, 48 h; Potency, µM (top dose mostly 46.2 µM), for the others: top-dose activity change, negative = growth inhibition, hits mostly inhibitors; 420,000 compounds, 15% hits; AID 686978, 2013; also: potency is read from the fitted curve at half-maximal effect; nearly all actives have a fitted effect of over 55% in size
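Seeded 400 DT40-hTDP1 cells/well (vehicle DMSO, no 20 nM CPT); pinned compounds; ≥48 hr at 37 °C; CellTiter-Glo luminescence as viability measure.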
IL1B secr inh: inhibitors of inflammasome signaling (IL-1 beta secretion). THP-1 LPS/ATP IL-1B secretion, AlphaLISA, 16 h; active compounds read low. activity change, % at 57.5 µM. 360,000 compounds, 4.7% hits; in the data active = activity change below about -50%; inconclusive = mostly about -30% to -49%
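THP-1 cells pretreated 1 hr with compounds (up to 57.5 uM final), then stimulated with LPS (250 ng/mL final) plus ATP (1.25 mM final); secreted IL-1B measured by AlphaLISA after 16 hr, decreased signal indicating inhibition.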
ELG1 repair inh: inhibitors of ELG1-dependent DNA repair in HEK293T cells | Potency, µM (series often up to 46.1 µM), for the others: at the highest dose activity change, negative = inhibition, actives largely listed as inhibitors | HEK293T ELG1-luciferase reporter, luminescence, 16 h; DNA damage induced by 5-fluorouridine | 330,000 compounds, 2.3% hits; also: potency is read from the fitted curve at half-maximal effect; nearly all actives have a fitted effect of over 55% in size
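Step one: seed 2,000 cells per well. Step two: pin-transfer compound or DMSO alongside 5-fluorouridine. Step three: incubate 16 hr, 37 °C, 5% CO2. Step four: add ONE-Glo, wait 30 min, read luminescence.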
TDP1 cell CPT: growth inhibition of DT40 Tdp1-/-;hTDP1 cells with camptothecin (screen for TDP1 inhibitors) | chicken DT40 Tdp1-/-;hTDP1 cells + 20 nM CPT, ATP luminescence, 48 h | Potency, µM (highest dose often 46.2 µM), inactives show at the highest dose activity change, negative = growth inhibition, hits mostly inhibitors | 420,000 compounds, 12% hits; also: potency is read from the fitted curve at half-maximal effect; nearly all actives have a fitted effect of over 55% in size
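Cell growth measured by CellTiter-Glo luminescence after a minimum 48 h, 37 C compound exposure with 20 nM CPT in Tdp1-knockout DT40 cells stably expressing hTDP1, seeded 400/well; qHTS titration format.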
The depositor's hits bear a star; ? = inconclusive; · = not tested or not shown; [ ] = remark or other dose. Compounds with a hit are over-represented: about 21% of the library has one in this group of screens. Unless noted, calls follow the shape of the dose curve; as a rule, active = well fitted curve in the direction sought with a large enough effect; inconclusive = small, poorly fitted or top-dose-only effect, or another doubt; inactive = no such curve, though single readings can be large; an effect the other way counts as inactive or inconclusive. % is scaled to controls: 0 for no effect and ±100 for the full control effect.

SMILES	Gal4-VP16 FLuc	RORg inh	DT40 TDP1 no CPT	IL1B secr inh	ELG1 repair inh	TDP1 cell CPT
COc1ccc(-c2ccc(=O)n(Cc3c(F)cccc3Cl)n2)cc1	2%	0%	7.3µM*	4	-2%	15µM*
CCOc1cc(/C=N/NC(=O)c2cc(-c3cccc(OC)c3)nc3ccccc23)ccc1O	·	·	1.3µM*	-9	·	8.2µM*
COc1cc2c(C(=O)N3CCN(c4ccccc4C)CC3)c(C)oc2cc1Br	-3%	3%	16µM*	-73*	-3%	?
CCN(Cc1ccccc1)S(=O)(=O)c1ccc2c(c1)CC(C)N2C(=O)C1CCC1 (stereo not drawn)	·	·	18µM*	·	·	?
CCN(CC)CCCn1c2c(c(SCC(=O)Nc3nccs3)nc1=O)CCC2	·	·	1%	-7	-12%	-13%
O=C(c1c(F)cccc1F)N(Cc1ccccc1)Cc1ccccc1	17%	-8%	12µM*	?	-17%	12µM*
COc1ccc(C(=O)N2CCC(C)(C(=O)NS(=O)(=O)C3CC3)C2)cc1 (stereo not drawn)	·	·	-1%	0	·	-1%
O=c1c2oc3ccccc3c2n(Cc2ccccc2Cl)c(=O)n1Cc1ccco1	·	·	22%	·	·	16%
COc1ccc(CCC(=O)N2c3ccccc3N=C(c3ccc4c(c3)OCO4)C2C(=O)NCc2ccccc2)cc1 (stereo not drawn)	·	·	?	-9	·	?
Cc1cc(C(=O)NNC(=O)Cc2ccc(Cl)c(Cl)c2)c(C)o1	·	·	-6%	-5	-3%	-17%
CCCn1nc(C(=O)NCC2COc3ccccc3O2)c2ccccc2c1=O (stereo not drawn)	·	·	?	73	21µM*	?
CCOc1ccc(C2C(C#N)=C(N)N(N(C)C)C3=C2C(=O)CC(C)(C)C3)cc1 (stereo not drawn)	-4%	4%	-4%	-10	9%	-29%
O=c1oc2ccccc2cc1-c1cn2cc(Cc3ccc(Cl)cc3)sc2n1	·	·	2.6µM*	·	·	3.3µM*
Cc1ccc(Cn2ccc(NC(=O)c3cc(-c4ccc(Cl)cc4)on3)n2)cc1	-4%	-22%	-16%	15	7%	-27%
O=C1C=CC(=O)N1c1ccc(O)cc1	?	13µM*	2.3µM*	-8	7%	2.6µM*
CC1S/C(=N/N=C2CCCCC2)NC1=O (stereo not drawn)	?	10µM*	10µM*	18	18%	2.9µM*
CC(=O)Nc1nc2ccc(Br)cc2s1	8%	?	?	-18	?	13µM*
N#Cc1ccc[n+](CC(=O)c2ccc(NC(=O)c3ccccc3)cc2)c1	2%	15%	-22%	15	?	10µM*
C=CCC[C@@H](Cc1ccc(F)cc1)C(=O)OC[C@@H](NC(=O)[C@@H](CC=C)CC(=O)N[C@@H](CO)Cc1ccccc1)C(C)(C)C	·	·	?	?	-4%	23µM*
N#C/C(=C(/O)c1cccc(F)c1)c1nc2ccccc2s1	13%	?	12µM*	-59*	?	21µM*
COc1ccc(C(CNC(=O)c2cccc(S(=O)(=O)N(C)c3ccccc3)c2)N2CCCC2)cc1 (stereo not drawn)	·	·	4.1µM*	-29	?	?
Cc1cccc(N2CCN(C(=O)c3ccc4c(c3)c(C)c(C)n4C)CC2C)c1 (stereo not drawn)	-6%	2%	21µM*	-23	-9%	16µM*
Cc1nn(C)cc1CN(C)C(=O)c1nn2c(c1Cl)NC(c1cccs1)CC2C(F)(F)F (stereo not drawn)	-5%	20%	13µM*	20	-28%	?
CC(CN1CCCCC1)OC(=O)c1ccc2c(c1)OCO2 (stereo not drawn)	-2%	-29%	6%	-2	?	-3%
CCOC(=O)c1cnc(-n2nc(C)cc2C)nc1NC(C)c1ccccc1 (stereo not drawn)	2.2µM*	1.4µM*	4.6µM*	-9	?	4.6µM*
SMILES	Gal4-VP16 FLuc	RORg inh	DT40 TDP1 no CPT	IL1B secr inh	ELG1 repair inh	TDP1 cell CPT
Cc1ccc(C)c(N2CCN(C(=O)CCc3nc(-c4ccccc4Br)no3)CC2)c1	·	·	?	-10	11%	?
CSc1ccc(Cn2c(C)c(C(=O)NCc3ccc4c(c3)OCCO4)sc2=O)cc1	·	·	?	-30	·	?
COc1ccc(-c2ccc3c(c2)S(=O)(=O)c2cccc(C(=O)NC4CCCC4)c2C3=O)cc1OC	·	·	-22%	7	23%	-30%
CSc1ccc(Cn2c(C)c(C(=O)NCc3ccco3)sc2=O)cc1	·	·	?	-101*	·	?
COCc1nnc(NC(=O)c2ccccc2[N+](=O)[O-])s1	5%	20%	-9%	3	16%	-17%
CC(=O)CSc1nnc2c3ccccc3nc(C(C)(C)C)n12	-12%[10 µM]	39%	-16%	8	2%	-11%
CC(=O)N=c1c(C#N)cc2c(=O)n3cccc(C)c3nc2n1CCCOC(C)C	?	-43%	-29%	25	7.3µM*	1%
Cc1ccc(C(=O)c2cn(CC(=O)NC3CCCCC3)c3nc(C)ccc3c2=O)cc1	·	·	?	·	·	-27%
Cc1nnsc1C(=O)NC(C)c1ccccc1 (stereo not drawn)	-1%	2%	-4%	-4	16%	?
COc1ccc2c(C)cc(SCC(=O)NCCN3C(=O)CSC3=O)nc2c1	-1%	42%	0%	15	-16%	1%
COc1ccccc1Cn1c(=O)c2ccccc2n2c(SCc3csc(C)n3)nnc12	-1%	20%	?	-55*	?	?
COc1ccc(/C=C(\C#N)c2nc3ccccc3[nH]2)cc1O	-30%	?	21µM*	?	?	15µM*
CC(CCc1ccc(O)cc1)N(C)CCc1ccccc1 (stereo not drawn)	-1%	14%	-3%	-3	3%	-27%
O=Cc1ccc(-c2cccc([N+](=O)[O-])c2)o1	-6%	27%	?	-4	12%	-18%
